The campaign covered roughly 310,000 compounds. About 14,000 (4.5%) showed an effect of 50% or more. The effect is printed as a negative number. The entries come from a sample that favours strong results as a whole.
Each compound was assayed against human ether-à-go-go-related gene (hERG) potassium channel (human, UniProt Q12809) (assay: primary screen, population patch clamp on CHO cells stably expressing hERG; higher = less effect of the substance).
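Further: peak tail current of the secondary pulse compared with the same well before compound.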

Sequence of human ether-à-go-go-related gene (hERG) potassium channel (Q12809 whole entry, looked up): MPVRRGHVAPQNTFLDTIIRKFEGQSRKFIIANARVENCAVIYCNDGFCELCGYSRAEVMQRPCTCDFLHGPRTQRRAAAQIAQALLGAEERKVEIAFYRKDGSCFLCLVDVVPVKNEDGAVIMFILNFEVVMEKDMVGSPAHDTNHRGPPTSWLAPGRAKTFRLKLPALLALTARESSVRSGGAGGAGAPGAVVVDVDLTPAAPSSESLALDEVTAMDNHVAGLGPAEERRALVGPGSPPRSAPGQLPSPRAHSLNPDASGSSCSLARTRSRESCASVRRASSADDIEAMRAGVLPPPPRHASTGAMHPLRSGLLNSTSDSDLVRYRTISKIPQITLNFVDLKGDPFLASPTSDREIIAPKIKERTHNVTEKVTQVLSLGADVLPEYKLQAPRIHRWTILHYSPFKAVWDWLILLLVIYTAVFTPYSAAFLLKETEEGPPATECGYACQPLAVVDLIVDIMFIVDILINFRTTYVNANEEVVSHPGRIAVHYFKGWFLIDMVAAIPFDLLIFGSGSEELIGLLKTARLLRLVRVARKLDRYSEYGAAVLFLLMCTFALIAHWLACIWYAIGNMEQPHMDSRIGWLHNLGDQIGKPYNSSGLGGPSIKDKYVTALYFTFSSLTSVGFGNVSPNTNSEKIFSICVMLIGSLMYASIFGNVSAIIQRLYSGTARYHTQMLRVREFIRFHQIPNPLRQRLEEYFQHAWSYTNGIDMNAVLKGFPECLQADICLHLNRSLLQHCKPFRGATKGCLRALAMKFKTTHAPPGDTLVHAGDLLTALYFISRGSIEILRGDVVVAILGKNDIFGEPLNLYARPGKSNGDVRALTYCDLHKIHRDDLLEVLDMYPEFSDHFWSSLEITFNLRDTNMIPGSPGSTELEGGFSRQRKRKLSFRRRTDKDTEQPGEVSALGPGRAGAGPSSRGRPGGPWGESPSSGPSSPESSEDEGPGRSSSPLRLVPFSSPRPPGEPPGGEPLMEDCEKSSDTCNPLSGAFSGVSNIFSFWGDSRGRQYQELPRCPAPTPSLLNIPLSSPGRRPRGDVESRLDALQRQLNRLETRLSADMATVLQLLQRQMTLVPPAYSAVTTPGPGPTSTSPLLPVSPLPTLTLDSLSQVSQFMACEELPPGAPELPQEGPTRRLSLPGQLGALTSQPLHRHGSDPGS

| SMILES | hERG current change (%, negative = inhibition) at 10uM [%] |
| --- | --- |
| CN(C(=O)C1CCN(S(=O)(=O)c2cccs2)CC1)c1ccccc1 | -16.9 |
| CC(C)c1ccc(N=C2N=C(N)c3ccccc32)cc1 | -59.2 |
| CN1CCN(c2cc(-c3ccccc3)nc3cc(-c4ccc(F)cc4)nn23)CC1 | -14.5 |
| O=C(Nc1cccc([N+](=O)[O-])c1)N1CCN(c2ccccc2)CC1 | -38.7 |
| COc1ccc(S(=O)(=O)N2CCOCC2)cc1NC(=O)CC1CCCC1 | -6.2 |
| CN1CCN(c2nc(-c3ccc(Cl)c(Cl)c3)nc3ccccc23)CC1 | 6.63 |
| O=C(OCn1ncc(Cl)c(Cl)c1=O)c1ccc(F)cc1 | -3.74 |
| CCOC(=O)c1c(C)n(C)c2ccc(O)c(CN3CCN(C)CC3)c12 | -3.46 |
| CC(C)OCCCNC(=O)c1cc(-c2cccs2)nc2ccccc12 | 0.89 |
| O=C(Nc1ccccc1)c1ccc(Br)o1 | 3.15 |
| C=CCc1ccc(OCC(O)CN2CCN(Cc3ccc(Cl)cc3)CC2)c(OC)c1.Cl (centres unmarked) | -75.7 |
| CN1CCN(CCNC(=O)c2ccc3nc(-c4ccc(F)cc4)c(-c4ccc(F)cc4)nc3c2)CC1 | -50.6 |
| Cc1ccc(-n2ncc3c2CCCC3NC(=O)CSc2ccccn2)cc1C (centres unmarked) | -17.2 |
| O=c1oc2cccnc2n1CCS(=O)(=O)c1ccc(F)cc1 | 9.29 |
| O=[N+]([O-])c1cccc(N(CC(O)CN2CCCCC2)S(=O)(=O)c2ccccc2)c1 (centres unmarked) | -43.8 |
| Cc1cc(C)nc(NC(=O)Cc2ccc(Cl)cc2)c1 | -5.94 |
| O=S1(=O)N=C(N(Cc2cccs2)c2ccc(O)cc2)c2ccccc21 | -39.1 |
| O=C(c1ccc(Cl)cc1)N1CCC(O)(CSc2ccccc2)CC1 | -38.1 |
| C/C(=C/c1ccccc1)C(=O)N1CCN(c2ccccc2)CC1 | -16.2 |
| COc1ccc(-c2cccc(NS(=O)(=O)c3ccc([N+](=O)[O-])cc3)c2)nn1 | -15.2 |
| COC(=O)c1cc2sc(Cl)cc2n1CC(=O)Nc1ccc(OC)c(OC)c1OC | -68.9 |
| Cc1ccc(NC(=O)N(CCCN2CCOCC2)Cc2cccs2)cc1C | -47.6 |
| O=S(=O)(Nc1nc2ccccc2s1)c1ccc(Br)s1 | -5.3 |

Source: PMC4336329 (PLoS ONE, 2015)
